Here are results for 5 compounds from paper PMC5540273 (PLoS ONE, 2017).

Test systems include SRMS; SRPK1; SRPK2; SRPK3; STK16; STK33; STK35; STK36; STK39; SYK.
Holding throughout (details): concentration: 1 μM, replicates: in singlicate; n = 1

Each structure is given as a SMILES string.
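Note: KINOMEscan kinase panel screen.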

As for `Cn1ccc2ncnc(Oc3ccc(NC(=O)Nc4cccnc4)c(Cl)c3)c21`, the “%Inh” value in the assay on SRMS was 0%; in the assay on SRPK1 it was 12%; in the assay on SRPK2, 0%; in the assay on SRPK3, 0%; in the assay on STK16, 3%; in the assay with STK33 it was 0%. In addition, the “%Inh” value is on record as 6% in the assay with STK35, 13% in the assay with STK36, 0% with STK39 and 0% in the assay with SYK.

Turning to `Cc1cccc(-c2nc(Nc3ccc4[nH]nnc4c3)c3ccccc3n2)n1` [GW867587], the “%Inh” value with SRMS is 10%; in the assay with SRPK1 it was 0%; in the assay on SRPK2 it was 0%; in the assay on SRPK3, 7%; in the assay on STK16, 0%; with STK33, 0%. The “%Inh” value in the assay on STK35, in the assay with STK36, with STK39 and in the assay with SYK was 0% in each case.

On to `COC(=O)c1cccc(NC(=O)NCCNc2ccnc(Nc3ccc(F)cc3)n2)c1` [GSK1379883], for which the “%Inh” value with SRMS was determined as 0%; with SRPK1, 17%; in the assay on SRPK2, 0%; in the assay on SRPK3, 7%; in the assay on STK16, 5%; with STK33 it was 0%. Moreover, the “%Inh” value in the assay with STK35 worked out at 0%; with STK36, 0%; in the assay with STK39, 0%; with SYK, 5%.

On to `Oc1ccc2ncnc(Nc3ccc(OCc4ccccc4)cc3)c2c1` [GI262866], for which the “%Inh” value is recorded as 0% in the assay with SRMS; 32% in the assay with SRPK1; 0% in the assay on SRPK2; 15% in the assay with SRPK3; 3% in the assay with STK16; 8% in the assay with STK33. Besides, the “%Inh” value amounted to 7% in the assay on STK35, 0% with STK36, 0% in the assay with STK39 and 14% with SYK.

On to `C[C@@H]1CCN(C(=O)CO)C[C@@H]1N(C)c1ncnc2[nH]ccc12`, for which the “%Inh” value amounted to 0% in the assay with SRMS; 24% in the assay on SRPK1; 0% with SRPK2; 0% with SRPK3; 0% in the assay on STK16; 2% in the assay with STK33. Further, the “%Inh” value was 4% with STK35, 0% in the assay on STK36, 0% with STK39 and 3% in the assay on SYK.
